# Reference: PubChem BioAssay
# Activity calls are given as the source filed them.
# Legend:
# [1] = E. coli DRC41 culture turbidity changes, primary screen, E. coli filamentation inducer project, strain DRC41, OD650, 48 h (AID 1152);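 further: E. coli MC1000 strain DRC41 lacking acrAB efflux pump and sulA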; conditions: E. coli DRC41 (acrAB sulA), higher = more signal, called active from +8 up or from −8 down
# [2] = small-molecule binders of probe aLefty1, primary screen, biochemical, small-molecule microarray, 635/667 nm fluorescence (AID 1153); conditions: higher = more signal;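 further: score merges spot fluorescence with signal-to-noise ratio from the scanned slide images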
# [3] = PSAC antagonists in infected red cells, primary screen, cell-based, P. falciparum Indochina, OD700, 1 h (AID 1154); conditions: P. falciparum Indochina infected RBC osmotic lysis, higher = more signal, called active from +8 up or from −8 down
# [4] = PSAC antagonists in infected red cells, primary screen, cell-based, P. falciparum Indochina, OD700, 2 h (AID 1155);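 further: lysis reports solute entry through the parasite surface anion channel PSAC; channel blockers reduce lysis of infected cells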; conditions: P. falciparum Indochina infected erythrocytes, osmotic lysis OD700; higher = more signal, called active from +8 up or from −8 down
# [5] = osmotic lysis modulators in infected erythrocytes, primary screen, PSAC antagonist project, cell-based, P. falciparum Indochina, OD700, 3 h (AID 1156); conditions: higher = more signal, called active from +8 up or from −8 down
# [6] = PSAC antagonists in infected red cells, primary screen, cell-based, P. falciparum Indochina, OD700, 18 h (AID 1157); conditions: P. falciparum Indochina infected erythrocytes, osmotic lysis OD700, 18 h; higher = more signal, called active from +8 up or from −8 down
# [7] = modulators of S6 phosphorylation in cells, primary screen, cell-based, A549, cytoblot, luminescence, serum-stimulated (AID 1158); conditions: A549 phospho-S6 cytoblot, 5 h, higher = more signal;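 further: serum-stimulated A549 lung adenocarcinoma cells; signal is phosphorylated S6 detected by cytoblot immunostaining with HRP secondary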
# [8] = biological target: NADPH oxidase 2 (Homo sapiens) (UniProt P04839); assay: NOX2-dependent H2O2 signal modulators, primary screen, NOX inhibitor project, cell-based, HEK293-NOX2, PMA-stimulated, Amplex Red fluorescence (AID 1159); conditions: 45 min, higher = more signal, called active from +8 up or from −8 down; further: test concentration not given here
# [9] = biological target: NADPH oxidase 4 (Homo sapiens) (UniProt Q9NPH5); assay: NOX4-dependent H2O2 signal modulators, primary screen, NOX inhibitor project, cell-based, HEK293-NOX4, tetracycline-induced, Amplex Red fluorescence (AID 1160); conditions: 45 min, higher = more signal, called active from +8 up or from −8 down
# [10] = biological target: NADPH oxidase 5 (Homo sapiens) (UniProt Q96PH1); assay: NOX5-dependent H2O2 signal modulators, primary screen, NOX inhibitor project, cell-based, HEK293-NOX5, Amplex Red fluorescence (AID 1161); conditions: HEK293-NOX5, ionomycin, 45 min, higher = more signal
# Sequence of NADPH oxidase 5 (Homo sapiens) (Q96PH1 whole entry, looked up): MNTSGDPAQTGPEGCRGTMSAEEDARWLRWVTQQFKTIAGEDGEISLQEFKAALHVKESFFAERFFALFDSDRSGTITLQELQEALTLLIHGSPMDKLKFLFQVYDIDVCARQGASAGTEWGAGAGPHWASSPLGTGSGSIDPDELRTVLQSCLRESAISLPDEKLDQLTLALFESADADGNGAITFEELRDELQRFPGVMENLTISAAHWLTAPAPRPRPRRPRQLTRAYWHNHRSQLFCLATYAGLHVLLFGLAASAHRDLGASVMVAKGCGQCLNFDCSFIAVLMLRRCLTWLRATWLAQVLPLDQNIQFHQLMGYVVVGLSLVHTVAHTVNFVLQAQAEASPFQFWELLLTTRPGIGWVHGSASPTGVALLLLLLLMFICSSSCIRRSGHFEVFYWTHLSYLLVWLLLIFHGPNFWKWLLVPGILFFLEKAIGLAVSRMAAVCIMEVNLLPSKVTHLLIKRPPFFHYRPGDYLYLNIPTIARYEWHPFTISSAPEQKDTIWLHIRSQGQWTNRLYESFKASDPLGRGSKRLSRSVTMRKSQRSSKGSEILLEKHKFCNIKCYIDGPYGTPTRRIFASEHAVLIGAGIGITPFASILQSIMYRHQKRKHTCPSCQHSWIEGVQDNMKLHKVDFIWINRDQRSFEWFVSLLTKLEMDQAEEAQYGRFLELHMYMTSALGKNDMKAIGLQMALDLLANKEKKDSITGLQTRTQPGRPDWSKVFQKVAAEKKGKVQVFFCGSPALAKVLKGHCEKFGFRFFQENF
# Sequence of NADPH oxidase 2 (Homo sapiens) (P04839 whole entry, looked up): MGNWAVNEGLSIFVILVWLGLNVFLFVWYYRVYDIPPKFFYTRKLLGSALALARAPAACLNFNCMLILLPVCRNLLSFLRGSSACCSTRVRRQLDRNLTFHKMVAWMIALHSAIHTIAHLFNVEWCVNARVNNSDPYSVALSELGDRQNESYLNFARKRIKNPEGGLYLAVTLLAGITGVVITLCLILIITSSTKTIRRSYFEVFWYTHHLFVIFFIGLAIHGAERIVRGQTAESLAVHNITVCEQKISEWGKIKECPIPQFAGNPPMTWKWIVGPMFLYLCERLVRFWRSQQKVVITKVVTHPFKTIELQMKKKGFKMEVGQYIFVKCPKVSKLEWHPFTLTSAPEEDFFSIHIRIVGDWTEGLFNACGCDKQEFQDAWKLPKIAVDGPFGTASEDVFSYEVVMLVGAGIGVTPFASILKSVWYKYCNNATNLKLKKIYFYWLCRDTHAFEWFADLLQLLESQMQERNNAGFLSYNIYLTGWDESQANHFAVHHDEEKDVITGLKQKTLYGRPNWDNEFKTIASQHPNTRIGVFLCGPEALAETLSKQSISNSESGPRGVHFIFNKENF
# Sequence of NADPH oxidase 4 (Homo sapiens) (Q9NPH5 whole entry, looked up): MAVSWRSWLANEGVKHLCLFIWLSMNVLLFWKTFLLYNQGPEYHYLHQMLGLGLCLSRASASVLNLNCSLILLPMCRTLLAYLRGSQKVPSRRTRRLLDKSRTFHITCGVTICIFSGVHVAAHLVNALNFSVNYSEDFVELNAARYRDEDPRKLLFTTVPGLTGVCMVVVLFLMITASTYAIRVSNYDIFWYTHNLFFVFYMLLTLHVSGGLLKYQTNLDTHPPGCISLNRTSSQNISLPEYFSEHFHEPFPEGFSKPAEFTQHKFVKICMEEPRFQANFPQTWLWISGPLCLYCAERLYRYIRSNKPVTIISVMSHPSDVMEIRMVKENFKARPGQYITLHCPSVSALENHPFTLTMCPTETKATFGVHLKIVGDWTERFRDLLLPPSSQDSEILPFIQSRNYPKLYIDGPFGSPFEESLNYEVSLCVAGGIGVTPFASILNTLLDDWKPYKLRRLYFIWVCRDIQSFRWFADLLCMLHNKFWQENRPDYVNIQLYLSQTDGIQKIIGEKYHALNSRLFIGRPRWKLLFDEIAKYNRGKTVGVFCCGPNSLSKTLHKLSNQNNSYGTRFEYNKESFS
Compound,z-score [1],composite z-score [2],z-score [3],z-score [4],z-score [5],z-score [6],z-score [7],z-score [8],z-score [9],z-score [10]
O=C(NCC(F)(F)F)[C@@H]1c2ccccc2C(=O)N(Cc2ccc(OC(F)(F)F)cc2)[C@H]1c1ccc(CO)cc1,0.484 (inactive),-0.252,0.926 (inactive),-0.137 (inactive),1.44 (inactive),0.376 (inactive),-0.323,-0.759 (inactive),-0.889 (inactive),-0.263
COCCCNC(=O)[C@]1(CCS(=O)(=O)c2ccccc2)N=C(c2ccc(OCCCO)cc2)O[C@@H]1c1ccccc1CN=[N+]=[N-],0.704 (inactive),1.35,24.6 (active),10.3 (active),1.41 (inactive),1.8 (inactive),-0.377,0.826 (inactive),1.78 (inactive),1.97
COc1cc2c(cc1OC)CN(C(=O)[C@@H]1[C@H]3C(=O)O[C@H](c4ccccc4)[C@H](c4ccccc4)N3[C@H](c3ccc(OCCO)cc3)[C@@]13C(=O)Nc1ccccc13)CC2,0.547 (inactive),0.534,5.29 (inactive),2.11 (inactive),1.06 (inactive),0.956 (inactive),-0.0621,0.799 (inactive),0.837 (inactive),1.03
COc1ccc(NC(=O)O[C@H]2[C@H](OC(=O)Nc3ccccc3)[C@H](OC(=O)Nc3ccccc3)[C@@H](OC)O[C@@H]2CO)cc1,-1.37 (inactive),0.457,8.18 (active),1.26 (inactive),-0.329 (inactive),0.889 (inactive),0.0488,0.824 (inactive),-0.11 (inactive),-0.922
CC(C)(C)N1CC=CC23O[C@@H]4C=CCCOC(=O)C4[C@H]2C(=O)N(CCO)[C@@H]3C1=O (stereo not given in full),0.209 (inactive),-0.0823,0.901 (inactive),0.884 (inactive),1.28 (inactive),0.6 (inactive),0.461,1.31 (inactive),0.696 (inactive),1.23
CC1=C([C@H](O)CCc2ccccc2)[C@H](CO)[C@@H]2C(=O)N(C)C(=O)[C@@H]2C1,1.13 (inactive),0.184,4.81 (inactive),0.403 (inactive),-0.0722 (inactive),-0.0393 (inactive),-0.167,-1.36 (inactive),0.412 (inactive),0.0196
COC(=O)c1c(CC[C@@H](CO)NC(=O)N[C@H](Cn2cc(C3(O)CCCCC3)nn2)C(C)C)oc(C(C)=O)c1C(=O)OC,1.51 (inactive),0.102,1.45 (inactive),-0.141 (inactive),1.02 (inactive),-0.152 (inactive),2.22,-3.25 (inactive),-0.839 (inactive),0.655
Cc1cc(C)cc(N2C(=O)CSC2c2cccc([N+](=O)[O-])c2)c1 (stereo not given),0.421 (inactive),-0.0046,0.385 (inactive),-0.414 (inactive),0.652 (inactive),-0.237 (inactive),-0.261,-1.02 (inactive),-0.364 (inactive),0.483
COCCOC(=O)N1C(=O)[C@@]2(c3cc(C#CC4=CCCCC4)ccc31)[C@H](C(N)=O)[C@H]1C(=O)O[C@H](c3ccccc3)[C@H](c3ccccc3)N1[C@@H]2c1ccccc1OCCO,-0.172 (inactive),0.199,3.63 (inactive),2.55 (inactive),0.629 (inactive),2.15 (inactive),-0.332,2.16 (inactive),0.932 (inactive),1.42
COCCOC(=O)N1C(=O)[C@@]2(c3cc(C#CC4=CCCCC4)ccc31)[C@H](c1ccccc1OCCO)N1[C@H](c3ccccc3)[C@H](c3ccccc3)OC(=O)[C@H]1[C@@H]2C(=O)Nc1nc2ccccc2s1,-0.541 (inactive),0.287,3.53 (inactive),1.72 (inactive),-0.507 (inactive),1.54 (inactive),-0.168,1.59 (inactive),0.571 (inactive),1.41
CCOC(=O)C[C@H]1[C@H](OC(=O)c2cc3ccccc3oc2=O)[C@@H](NC(=O)c2ccc(-c3ccccc3)cc2)c2cc(OCCCO)ccc2N1C(=O)c1ccc2ccccc2n1,-0.216 (inactive),0.132,3.37 (inactive),1.07 (inactive),0.723 (inactive),0.523 (inactive),-0.577,0.858 (inactive),0.688 (inactive),1.11
C=C(/C(=C/C[C@@H](OC(C)=O)c1cccc(OCCO)c1)c1cc(C(=O)OC)ccc1OC)C(C)C,0.546 (inactive),0.0962,9.43 (active),1.6 (inactive),2.19 (inactive),0.75 (inactive),0.547,-2.08 (inactive),-1.07 (inactive),-2.17
O=C1OCC=C[C@H]2OC34C=CCN(Cn5nnc6ccccc65)C(=O)[C@H]3N(CCCO)C(=O)[C@@H]4[C@@H]12 (stereo not given in full),1.54 (inactive),0.0861,0.243 (inactive),-1.01 (inactive),1.24 (inactive),-0.602 (inactive),0.277,0.847 (inactive),-1.42 (inactive),0.1
CC(=O)NCCCC[C@@H]1NC(=O)[C@@H]2C[C@H](C(=O)NCCCC[N+](C)(C)C)[C@H](c3ccc(O)cc3)N2C1=O,-0.003 (inactive),0.389,0.369 (inactive),-1.08 (inactive),0.267 (inactive),-2.27 (inactive),1.34,-3.26 (inactive),-2.25 (inactive),-4.41
O=C(NCCCCCNC(=O)/C(Cc1ccccc1)=N/O)OCc1ccccc1,2 (inactive),-0.696,11 (active),-0.43 (inactive),0.003 (inactive),-2.25 (inactive),1.19,0.53 (inactive),0.0195 (inactive),-1.35
COC(=O)c1c(CC[C@@H](CO)NC(=O)N2CCC[C@H]2Cn2cc(Cc3ccccc3)nn2)oc(C(C)=O)c1C(=O)OC,-0.195 (inactive),-0.177,0.133 (inactive),0.258 (inactive),0.876 (inactive),-0.033 (inactive),0.567,-1.79 (inactive),-0.894 (inactive),-1.85
COc1ccc([Si](C)(C)[C@H]2[C@H](CCO)O[C@@]3(C(=O)N(Cc4cccc(N5C(=O)COc6ccccc65)c4)c4ccccc43)[C@@H]2C)cc1,1.76 (inactive),0.122,2.15 (inactive),3.18 (inactive),1.7 (inactive),1.77 (inactive),0.805,-1.26 (inactive),1.1 (inactive),1.09
CC(C)C(=C=CC[C@H](O)c1cccc(OCCO)c1)C[C@H](O)c1cc(Cl)cc(Cl)c1O,0.321 (inactive),0.0999,14.5 (active),2.25 (inactive),0.667 (inactive),0.847 (inactive),1.53,-1.01 (inactive),-0.881 (inactive),-1.83
C=CCOC(=O)[C@H]1[C@@H]2C(=O)O[C@@H](c3ccccc3)[C@@H](c3ccccc3)N2[C@@H](c2ccc(OCCOC(=O)[C@@H]3C[C@@H]4C(=O)N5CCC[C@H]5C(=O)N4[C@@H]3c3ccc(O)cc3)cc2)[C@]12C(=O)Nc1ccc(I)cc12,-0.695 (inactive),0.293,1.81 (inactive),1.74 (inactive),0.836 (inactive),0.889 (inactive),-0.597,1.47 (inactive),0.482 (inactive),0.186
[N-]=[N+]=NCc1ccccc1[C@H]1OC(c2ccc(OCCCO)cc2)=N[C@@]1(CCS(=O)(=O)c1ccccc1)C(=O)N1CCCCC1,-0.193 (inactive),0.666,25.6 (active),9.69 (active),3.2 (inactive),1.5 (inactive),0.515,0.0197 (inactive),1.56 (inactive),1.63
COCCOC(=O)N1C(=O)[C@@]2(c3cc(C#CC4=CCCCC4)ccc31)[C@H](c1ccc(OCCO)cc1)N1[C@H](c3ccccc3)[C@H](c3ccccc3)OC(=O)[C@H]1[C@@H]2C(=O)NC[C@H](O)c1ccccc1,-0.149 (inactive),1.43,2.35 (inactive),1.31 (inactive),-0.352 (inactive),0.482 (inactive),0.245,1.36 (inactive),0.849 (inactive),1.44
COC(=O)[C@@]1(Cc2ccc(OC)cc2)[C@H]2c3cc(C(=O)N4CCCC4)n(Cc4c(-c5ccccc5)noc4C)c3C[C@H]2CN1C(=O)c1ccccc1,-0.615 (inactive),0.956,5.34 (inactive),1.25 (inactive),-0.749 (inactive),1.5 (inactive),0.406,0.428 (inactive),0.486 (inactive),2.59
O=C1O[C@H](c2ccccc2)[C@H](c2ccccc2)N2[C@H]1[C@@H](C(=O)Nc1nc3ccccc3s1)[C@]1(C(=O)Nc3ccc(C#CC4(O)CCCCCC4)cc31)[C@H]2c1ccccc1OCCO,-0.569 (inactive),0.966,2.83 (inactive),3.35 (inactive),0.602 (inactive),1.56 (inactive),0.164,1.29 (inactive),0.578 (inactive),1.5
C=CCOC(=O)[C@H]1[C@@H]2C(=O)O[C@@H](c3ccccc3)[C@@H](c3ccccc3)N2[C@@H](c2ccc(OCCOC(=O)[C@@H]3C[C@@H]4C(=O)N[C@@H](CCCCN(C)C)C(=O)N4[C@@H]3c3ccc(O)cc3)cc2)[C@]12C(=O)Nc1ccccc12,-1.53 (inactive),-0.0873,0.0625 (inactive),0.249 (inactive),3.35 (inactive),0.251 (inactive),-0.444,2.51 (inactive),0.874 (inactive),0.391
O=C1C2C=CC(C(O)c3ccc(Br)cc3)N(Nc3ccccc3F)C2C(=O)N1c1ccccc1 (stereo not given),0.894 (inactive),-0.192,3.67 (inactive),-0.0291 (inactive),-0.834 (inactive),-1.01 (inactive),0.79,-1.35 (inactive),-2.56 (inactive),-0.774
